Test results published in PubChem BioAssay AID2783 (National Center for Advancing Translational Sciences (NCATS), 2010).
Inconclusive results are not listed. The source made the active and inactive calls. The call rests on the fitted dose curve; in most records, active means well fitted inhibition curve with a large enough effect in the polarisation, with a control signal flat (not every such curve was filed as active); inconclusive means small, poorly fitted or top-dose-only effect, or effect the other way, or a change in a side signal; inactive means no such curve, though single readings can be large or run the other way; the % refers to the polarisation. Where a SMILES comes first, the peptide text is derived from it. Bridges are numbered along the chain shown (N, C = ends). [ ]: non-standard residue; d: D form. The star is where a group is joined. ξ: configuration not given here. ξDab(CH2SO3H) = NC(CCNCS(=O)(=O)O)C(=O)O; Heptanoyl(6-Me) = CC(C)CCCCC(=O)*; Dab = NCC[CH](N)C(=O)O

biological target: Menin (Homo sapiens) (UniProt O00255); assay: Confirmation of Inhibitors Targeting the Menin-MLL Interaction in MLL Related Leukemias: Competition With Fluorescein Labeled MLL-derived Peptide; conditions: Fluorescence polarization, fluorescein-MLL peptide displacement from menin; series mostly up to 100 µM
Sequence (O00255 whole entry, looked up): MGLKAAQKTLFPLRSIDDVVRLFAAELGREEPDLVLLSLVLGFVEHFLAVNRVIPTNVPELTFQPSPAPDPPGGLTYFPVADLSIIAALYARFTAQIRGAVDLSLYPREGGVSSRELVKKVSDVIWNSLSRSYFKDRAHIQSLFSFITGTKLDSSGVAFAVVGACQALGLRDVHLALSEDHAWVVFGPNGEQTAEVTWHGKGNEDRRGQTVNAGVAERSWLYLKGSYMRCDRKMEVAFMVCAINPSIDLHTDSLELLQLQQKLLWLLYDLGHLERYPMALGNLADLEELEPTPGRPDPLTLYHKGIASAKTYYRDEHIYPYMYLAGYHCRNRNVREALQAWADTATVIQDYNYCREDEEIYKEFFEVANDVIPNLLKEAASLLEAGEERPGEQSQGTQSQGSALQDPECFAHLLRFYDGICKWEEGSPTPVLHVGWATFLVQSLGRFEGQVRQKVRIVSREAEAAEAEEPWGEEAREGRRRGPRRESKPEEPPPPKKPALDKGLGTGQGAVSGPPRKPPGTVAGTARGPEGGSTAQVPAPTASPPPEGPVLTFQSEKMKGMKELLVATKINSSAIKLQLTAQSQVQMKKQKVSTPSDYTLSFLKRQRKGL

outcome, inactive:
OC(c1ccccn1)(c1ccccn1)c1ccccn1
O=S(=O)(Nc1cccc(-c2cn3cccnc3n2)c1)c1ccccc1
COc1ccc2[nH]c(=O)c(CN(Cc3cccs3)C(=S)Nc3cccc(C)c3)cc2c1
CCC(=O)NC(=S)Nc1ccc(NC(=S)NC(=O)c2ccc(C)cc2)cc1
C[N+]1(CCNC(=O)/C=N/O)CCCCC1
COCC(=O)Nc1cccc2ccccc12
O=C(/C=C/c1ccccc1)Nc1nnc(SCC(=O)c2ccc3ccccc3c2)s1
COc1ccccc1NS(=O)(=O)c1cc(NC(=O)Nc2ccc(Cl)cc2Cl)ccc1N1CCCCC1
CCc1nnc(NC(=O)C2(C)COC(c3ccc(OC)cc3)OC2)s1 (stereo not drawn)
N=c1oc2ccccc2cc1-c1nc(-c2ccc(Cl)cc2)cs1
Oc1ccc(Nc2ncnc3c2oc2ccccc23)cc1
C[C@@H]1CN(C(=O)c2nc3ccc(Cl)cn3c2CNCC[C@@H]2C[C@@H]3C=C[C@H]2C3)C[C@H](C)O1
O=C(Nc1ccc2c(c1)OCO2)c1ccccc1
Cc1[nH][nH]c(=O)c1C(c1c(C)[nH][nH]c1=O)c1cn(Cc2ccccc2Cl)c2ccccc12
CC(=O)c1cccc(OCC(O)CNCC2COc3ccccc3O2)c1 (stereo not drawn)
O=C(NNCS(=O)(=O)O)c1ccncc1
CCOC(=O)N1CCN(Cc2nnc(-c3ccccc3C)o2)CC1
CCc1ccccc1NC(=O)COc1cccc(-n2cnnn2)c1
CCC(C)C1NC(=O)C(CCNCS(=O)(=O)O)NC(=O)C(NC(=O)C(CCNCS(=O)(=O)O)NC(=O)C(NC(=O)C(CCNCS(=O)(=O)O)NC(=O)CCCCC(C)C)C(C)O)CCNC(=O)C(C(C)O)NC(=O)C(CCNCS(=O)(=O)O)NC(=O)C(CCNCS(=O)(=O)O)NC(=O)C(C(C)CC)NC1=O (stereo not drawn) ({Heptanoyl(6-Me)}-[ξDab(CH2SO3H)]T[ξDab(CH2SO3H)][Dab][ξDab(CH2SO3H)]II[ξDab(CH2SO3H)][ξDab(CH2SO3H)]T; lactam 4-C; configuration not given here)
O=C(CC(Sc1ccc(Br)cc1)C(=O)O)c1ccc(F)cc1 (stereo not drawn)
Cc1cc2ncn(-c3ncnc4sc5c(c34)CCC(C)C5)c2cc1C (stereo not drawn)
COc1ccc(C)cc1N(C(=O)c1snc(C(N)=O)c1N)C(C(=O)NC1CCCC1)c1ccc(F)cc1 (stereo not drawn)
COc1cc(SC)ccc1C(=O)Nc1cccc(C2OCCCO2)c1
COc1ccc(/C=C(\C#N)C(=O)NCc2ccccc2)cc1
CCCC(=O)Nc1cccc(NC(=O)c2ccc([N+](=O)[O-])cc2Cl)c1
CCCOc1ccc(C(=O)N2CCN(Cc3ccc4c(c3)OCO4)CC2)cc1
Cc1ccc(C(=O)Sc2cccccc2=O)cc1
CCCN1CCN(CC(O)COC(c2ccc(OC)cc2)c2ccc(OC)cc2)CC1 (stereo not drawn)
CCOC(=O)Cn1cnc2scc(-c3ccc(C)c(C)c3)c2c1=O
O=C(NC(=S)Nc1nc(-c2ccc(Br)cc2)cs1)c1cccnc1
NC(=O)c1ccc(NC(=O)c2cncn2-c2ccccc2)cc1
NC(=O)C1CCN(C2=C(Cl)C(=O)c3ccccc3C2=O)CC1
COc1ccccc1/C=N/n1c(N)c(S(=O)(=O)c2cccs2)c2nc3ccccc3nc21
